A selection: hits, their analogues and other compounds. The true share with any hit is near 19%.
HT1080 IDH1KD tx – qHTS for induction of synthetic lethality in tumor cells producing 2HG: qHTS for the HT-1080-IDH1KD cell line. HT-1080 IDH1 knockdown viability, ATP luminescence, 48 h. Potency, µM (doses to about 46.1 µM), most hits filed as cytotoxic. hit rate 2% among 360,000
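% activity derives from luminescence (CellTiter-Glo), normalised to DMSO and no-cell wells. HT-1080-IDH1KD cells, 750/well, had 48 h compound exposure at 37 °C.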
DT40 TDP1 no CPT – qHTS for Inhibitors of human tyrosyl-DNA phosphodiesterase 1 (TDP1): qHTS in cells in absence of CPT. Potency, µM (titrated, usually from 46.2 µM), most hits filed as inhibitors. AID 686978, 2013. hit rate 15% among 420,000. DT40 Tdp1-/- hTDP1 cells, no CPT, ATP luminescence, 48 h; note: nearly all actives have a fitted effect of over 55% in size
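Stably hTDP1-transfected Tdp1-null chicken DT40 cells were treated with library compounds minus camptothecin and grown for at least 48 hr at 37 °C, after which cellular ATP was quantified by luminescence.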
DT40 TDP1 CPT – qHTS for Inhibitors of human tyrosyl-DNA phosphodiesterase 1 (TDP1): qHTS in cells in presence of CPT; hit rate 12% among 420,000; Potency, µM (top dose mostly 46.2 µM), actives largely listed as inhibitors; chicken DT40 Tdp1-/-;hTDP1 cells + 20 nM CPT, ATP luminescence, 48 h; note: nearly all actives have a fitted effect of over 55% in size
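Chicken DT40 Tdp1-/- cells complemented with human TDP1, 400 cells/well, exposed to compounds plus 20 nM camptothecin for at least 48 h at 37 C; viability read as ATP content by CellTiter-Glo luminescence.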
HT1080NT lethal – qHTS for induction of synthetic lethality in tumor cells producing 2HG: qHTS for the HT-1080-NT fibrosarcoma cell line; HT-1080-NT fibrosarcoma viability, CellTiter-Glo ATP luminescence, 48 h; Potency, µM (doses to about 46.1 µM), hits mostly cytotoxic; hit rate 1.6% among 360,000;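 note: NT is the 2HG producing partner of a matched IDH1 knockdown line; nearly all actives have a fitted effect of over 55% in size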
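Toxicity toward the 2HG-producing NT line was scored as %Activity, normalised to DMSO and no-cell wells, from CellTiter-Glo luminescence after 48 hours' treatment.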
IL1B secr inh – qHTS for Inhibitors of Inflammasome Signaling: IL-1-beta AlphaLISA Primary Screen; activity change, % at 57.5 µM; hit rate 4.7% among 360,000; THP-1 LPS/ATP IL-1B secretion, AlphaLISA, 16 h; active compounds read low; in the data active = activity change below about -50%; inconclusive = mostly about -30% to -49%
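Secreted IL-1B measured by AlphaLISA bead assay after 16 h compound exposure of THP-1 cells; compounds (final up to 57.5 uM) added 1 h before LPS (250 ng/mL) and ATP (1.25 mM) stimulation; lower signal means less secretion.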
A number is an active result; – = inactive; ? = inconclusive; · = no result given; ! = a repeat was not active; [ ] = another dose, or the depositor's remark. Unless noted, calls come from the whole dose curve; as a rule, active = well fitted curve in the direction sought with a large enough effect; inconclusive = small, poorly fitted or top-dose-only effect, or another doubt; inactive = no such curve, though single readings can be large; an effect the other way counts as inactive or inconclusive.

SMILES	HT1080 IDH1KD tx	DT40 TDP1 no CPT	DT40 TDP1 CPT	HT1080NT lethal	IL1B secr inh
Cc1ccc(/C=N/NC(=O)c2ccc3c(c2)OCCO3)s1	13µM	21µM	21µM	?	–
CCc1ccc(/C=N/NC(=O)c2cc(-c3ccncc3)nc3ccccc23)s1	?	3.3µM	4.6µM	?	–
CCCC(=O)Nc1ccc2nc(SCC(=O)Nc3ccc(N4CCOCC4)c(Cl)c3)sc2c1	?	16.4µM	–	?	-50.3
CCCNC(=O)c1ccc2c(c1)N(Cc1cccc(C)c1)C(=O)c1ccccc1S2	·	–	–	·	·
COC(=O)[C@@H]1C[C@]2(OC(=O)c3ccccc3)C=CC(=O)C[C@@H]2N1C(=O)OCc1ccccc1	?	7.3µM	6.5µM	?	-107
c1ccc(CN2C3=NCCCN3c3ccccc32)cc1	–	–	–	–	–
CC(C)N1C(=O)CCC1C(=O)NCc1cccs1 (stereo unspecified)	–	–	–	–	–
CC(=O)c1c(C)[nH]c(C(=O)N2CCN(C(=O)c3ccco3)CC2)c1C	–	–	–	–	–
COc1ccc(CN2CCN(Cc3nc4ccccc4s3)CC2CCO)c(C)c1C (stereo unspecified)	?	14.6µM	?	?	?
O=C(N/N=C/c1ccncc1)c1ccncc1	–	–	–	–	–
CN(Cc1ccccc1)Cc1c(O)ccc2ccccc12	–	–	?	–	–
O=C(CCN1CCN(C(c2ccccc2)c2ccccc2)CC1)N/N=C/c1ccc(O)cc1O	?	5.17µM	6.51µM	?	–
Cc1cc(C(=O)N(Cc2nnc(-c3ccc(Cl)cc3)o2)C(C)C)c2ccccc2n1	–	15µM	?	–	–
COc1cc(OC)c(OC)cc1/C=C1\CC(C)C/C(=C\c2cc(OC)c(OC)cc2OC)C1=O (stereo unspecified)	?	18µM	18µM	?	-84
CC(=O)Nc1cc(-c2cccc(C(=O)N(C)C)c2)cn2c(-c3ccc(C(C)=O)cc3)cnc12	–	11.6µM	16.4µM	–	?
CC(C)Nc1nc(Cl)nc(N(C#N)CN2C(=O)c3ccccc3S2(=O)=O)n1	–	18µM	26µM	–	?
COc1ccc(CCNC(=O)c2cc(Nc3cc(C)cc(C)c3)nc3ccccc23)cc1OC	·	8.2µM	8.2µM	·	·
CC1CC(C)CN(c2ncnc3c2cnn3Cc2ccc(Cl)cc2)C1 (stereo unspecified)	–	?	?	?	–
CCc1nn(C(CC)C(=O)NCCCN2CC(C)CC(C)C2)c(=O)c2cc3oc(C)cc3n12 (stereo unspecified)	?	?	16µM	–	–
CC(C)c1nc(SCC(=O)c2c[nH]c3ccccc23)n[nH]1	–	–	?	–	–
COc1ccc(Nc2nnc(SC(C(=O)Nc3cc(C)ccc3C)c3ccccc3)s2)cc1 (stereo unspecified)	–	21µM	?	–	–
COc1cccc(NC(=O)C2CCN(S(=O)(=O)c3ccc(N4CCCC4=O)cc3)CC2)c1	–	?	15µM	–	–
CCCC[C@@H](CN[C@H](C)CNC)NCC1CCC(C(C)(C)C)CC1 (stereo partly specified)	18µM	6.5µM	5.8µM	?	-67
Cc1ccc(S(=O)(=O)NCC(=O)OCC(=O)NCc2cccs2)cc1	–	–	–	–	–
CN(C(=O)C(=O)c1cn(CC(=O)N2CCCC2)c2ccccc12)C1CCCCC1	–	–	–	–	–
SMILES	HT1080 IDH1KD tx	DT40 TDP1 no CPT	DT40 TDP1 CPT	HT1080NT lethal	IL1B secr inh
CCOC(=O)CN(C(=O)COC(=O)C1=NNC(=O)CC1)c1ccc(F)cc1	–	–	–	–	–
CC1CCN(C(=O)CSc2nnc(CN3CCOCC3)n2-c2ccccc2)CC1	–	–	–	–	–
C[C@H](c1ccccc1)N1C[C@@H](COCc2ccccc2)Oc2cc(N3CC[C@H](N(C)C)C3)ccc2S1(=O)=O	?	16µM	?	?	–
O=C(COc1ccc(Br)cc1)NNC(=O)c1ccc(-n2cncn2)c([N+](=O)[O-])c1	–	16µM	?	–	–
COc1ccc(CC(=O)NCc2nnc(SCCOc3ccccc3)n2C)cc1	–	?	?	–	–
O=C(N/N=C/c1ccccc1O)c1ccncc1	?	3.66µM	4.61µM!	?	–
CSc1ccc(S(=O)(=O)NCCOc2ccccc2C)cc1	–	?	26µM	?	–
C[N+]1(CC(=O)c2ccc(I)cc2)CCOCC1	·	–	–	·	·
CCOC(=O)c1cccc(NC(=O)c2cncc(Br)c2)c1	–	–	–	–	–
CN1CCN(c2ccc(CNC(=O)C3Cc4c(-c5cccc(F)c5)ccnc4O3)cc2)CC1 (stereo unspecified)	?	21µM	?	?	?
COc1cc(OC)c2c(-c3cccc(-c4ccc(N(C)C)cc4)c3)cc(=O)oc2c1	1.3µM	1.2µM	1.8µM	?	–
CCOc1cccc(C(=O)Nc2ccc(S(=O)(=O)N(Cc3ccccc3)c3ccccc3)cc2)c1	·	2.3µM	?	·	·
CN(Cc1ccc(Cl)cc1)C(CCc1ccccc1)C(=O)NC1CCCCC1 (stereo unspecified)	?	15µM	?	?	–
CCCc1ccc(C(=O)NNc2cccc(C)c2)cc1	?	?	–	?	–
COc1ccccc1-c1ccnc(-n2ncc(C(=O)NCCc3ccccn3)c2C)n1	·	?	–[9.04 µM]	·	·
Cc1c(C(=O)N2CCN(C(c3ccccc3)c3ccccc3)CC2)oc2ccccc12	–	?	16.4µM	–	–

Screens (PubChem BioAssay)
